Only some compounds are listed: those with a hit (about 8.7% of all), similar ones and a draw of the others.
ALOX12 inh: Primary qHTS assay for inhibitors of human arachidonate 12S-lipoxygenase (ALOX12): Round 2. Polyunsaturated fatty acid lipoxygenase ALOX12 (Homo sapiens), P18054. purified 12hLO, xylenol orange hydroperoxide absorbance. Potency, µM (doses to about 108 µM), without a hit: at the top dose activity change, negative = inhibition, actives largely listed as inhibitors. hit rate 1.1% among 580,000; further: on the % scale 0 is the no-effect control and ±100 the full control effect
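Purified human 12hLO (150 nM final) in 25 mM Hepes, 0.01% Triton X-100, pH 7.0 was preincubated 15 min at room temperature with compound. Then 40 uM arachidonic acid was added, 30 min. Hydroperoxide was read by Fe-XO absorbance ratio 573/405 nm.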
BAZ2B inh: qHTS Assay for Inhibitors of BAZ2B. Potency, µM (titrated, usually from 114 µM), inactives show top-dose activity change, negative = inhibition, usual class: inhibitors. hit rate 4.4% among 360,000. AlphaScreen BAZ2B-H3K14Ac peptide displacement; further: on the % scale 0 is the no-effect control and ±100 the full control effect; nearly all actives have a fitted effect of over 60% in size
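In this displacement format the biotinylated H3(5-23) peptide acetylated at Lys14 serves as ligand at 50 nM, with BAZ2B at 50 nM in PBS pH 7.4 containing 0.01% Tween-20. Donor and acceptor beads are 10 ug/mL final.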
G9a inh: qHTS Assay for Inhibitors of Histone Lysine Methyltransferase G9a. Histone-lysine N-methyltransferase EHMT2 (Homo sapiens), Q96KQ7. G9a H3K9 monomethylation, AlphaScreen, 2 h. Potency, µM (highest dose often 102 µM), inactives show at the highest dose activity, negative = inhibition, actives largely listed as inhibitors. hit rate 8.8% among 350,000. AID 504332, 2011; further: on the % scale 0 is the no-effect control and ±100 the full control effect; nearly all actives have a fitted effect of over 75% in size
Target sequence (Q96KQ7 913-1193 limits assumed): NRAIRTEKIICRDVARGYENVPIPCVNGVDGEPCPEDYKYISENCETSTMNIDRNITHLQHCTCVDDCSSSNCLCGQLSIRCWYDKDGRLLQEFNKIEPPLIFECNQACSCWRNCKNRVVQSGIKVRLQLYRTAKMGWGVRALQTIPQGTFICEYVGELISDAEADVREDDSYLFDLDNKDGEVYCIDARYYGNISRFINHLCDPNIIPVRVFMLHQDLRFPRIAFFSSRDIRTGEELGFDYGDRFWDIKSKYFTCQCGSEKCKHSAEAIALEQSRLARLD
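Signal arises when biotinylated H3K9 peptide, once monomethylated, bridges streptavidin donor and antibody-captured acceptor beads. Enzyme at 20 nM was preincubated 15 min with test compounds; peptide 500 nM and SAM 20 uM then reacted for 2 h.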
Sfp PPTase inh: qHTS Assay for Inhibitors of Bacillus subtilis Sfp phosphopantetheinyl transferase (PPTase) | 4'-phosphopantetheinyl transferase ffp (Bacillus subtilis), Q9F4F7 | Biochemical Sfp PPTase activity, qHTS | Potency, µM, for the others: largest response in the series, negative = inhibition, actives largely listed as inhibitors | hit rate 3.5% among 310,000;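 further: the enzyme is Sfp with the accession as filed and its product quenches rhodamine fluorescence; 0% = enzyme reaction without inhibitor and -100% = no enzyme wells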
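With Hepes-Na pH 7.6 buffer containing 10 mM MgCl2, Sfp (15 nM) modified BHQ-2-YbbR (12.5 uM) using rhodamine-CoA (5 uM). Two reads 30 minutes apart at 525/598 nm yielded each well's rate.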
JMJD2A Tudor: qHTS Assay for Inhibitors of JMJD2A-Tudor Domain; Potency, µM (doses to about 114 µM), inactives show at the highest dose activity change, negative = inhibition, hits mostly inhibitors; Lysine-specific demethylase 4A (Homo sapiens), O75164; hit rate 4.4% among 390,000; AID 504339, 2011; AlphaScreen JMJD2A-Tudor / H3K4me3 peptide binding; further: on the % scale 0 is the no-effect control and ±100 the full control effect; nearly all actives have a fitted effect of over 50% in size
HP1b binding inh: HTS for Inhibitors of HP1-beta Chromodomain Interactions with Methylated Histone Tails; AID 540317, 2011; hit rate 0.56% among 390,000; Potency, µM (titrated, usually from 114 µM), inactives show at the top dose activity change, negative = inhibition, usual class: inhibitors; AlphaScreen HP1-beta / biotin-H3K9me3 peptide binding; further: nearly all actives have a fitted effect of over 70% in size
Target sequence (P83916 whole entry, looked up): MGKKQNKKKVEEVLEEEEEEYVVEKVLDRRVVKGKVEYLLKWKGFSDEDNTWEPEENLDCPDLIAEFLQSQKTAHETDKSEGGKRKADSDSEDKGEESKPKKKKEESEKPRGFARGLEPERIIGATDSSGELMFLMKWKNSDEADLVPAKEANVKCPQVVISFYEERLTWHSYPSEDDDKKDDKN
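AlphaScreen: HP1-beta (50 nM) preformed 30 min with biotin-H3(1-18)K9me3 peptide (50 nM) in PBS pH 7.4, 0.01% Tween-20. Compound added for 30 min at RT, then streptavidin donor/nickel chelate acceptor beads (10 ug/mL) for 30 min.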
* = called active by the depositor; ? = inconclusive; nt = no result given; [ ] = remark or other dose. The call rests on the fitted dose curve; in most records, active means well fitted curve in the direction sought with a large enough effect; inconclusive means small, poorly fitted or top-dose-only effect, or another doubt; inactive means no such curve, though single readings can be large; an effect the other way counts as inactive or inconclusive. Potency means the concentration at half of the fitted maximal effect.

SMILES	ALOX12 inh	BAZ2B inh	G9a inh	Sfp PPTase inh	JMJD2A Tudor	HP1b binding inh
CCC(CC)c1nnc(NC(=O)C2CC(=O)N(CCc3ccc(F)cc3)C2)s1 (centres undefined)	?	?	3.16µM*	11.2µM*	-19.2%	?
CCCS(=O)(=O)N1CCC(N2C(=O)C3(CCCCC3)C2c2ccncc2)CC1 (centres undefined)	-1.3%	nt	nt	nt	nt	nt
CC(C)(C)n1nnnc1C(c1ccccc1)N1CCN(c2ccc(F)cc2)CC1 (centres undefined)	5.7%	nt	nt	nt	nt	nt
CN(C)S(=O)(=O)c1ccc(NC(=O)COC(=O)c2ccccn2)cc1	-8.3%	?	50.1µM*	12.1%	?	16.9%
CN(CC(=O)Nc1cccc(C(F)(F)F)c1)C1CCc2ccccc21 (centres undefined)	-43.7%	nt	nt	nt	nt	nt
Cc1cc(C(=O)Nc2nc(-c3ccccn3)cs2)ccc1[N+](=O)[O-]	-16.9%	28.2µM*	39.8µM*	7.8%	-28.7%	10.8%
O=C(CCC[C@@H]1[C@H]2CCCN3CCC[C@@H](CN1C(=O)c1cccnc1)[C@@H]23)NCCCN1CCCC1	102.6%	nt	nt	nt	nt	nt
CNC(=O)[C@@H]1C[C@H](Oc2cccnc2)CN1C(=O)c1n[nH]c2ccccc12	12.9%	nt	nt	nt	nt	nt
CN(C(=O)c1ccc(Cl)cc1)c1nc2ccccc2o1	-7.2%	nt	nt	nt	nt	nt
COc1ccc(CNC(=O)C[C@H]2C[C@H](C(=O)N3CCCCC3)[C@@]3(C)c4[nH]c5cc(-c6ccco6)ccc5c4CCN3C2=O)cc1OC	-9.0%	nt	nt	nt	56.2µM*	?
CCOc1ccc(NC(=O)CNC(=O)c2nn(-c3ccc(OC)c(OC)c3)c(=O)c3ccccc23)cc1	3.7%	0.7%	-9.4%	-13.3%	-6.7%	47.5%
COc1cc2cc(CN3CCC[C@H]3CO)c(-c3cccc(Cl)c3)nc2cc1OC	0.8%	nt	nt	nt	nt	nt
CC(=O)Nc1ccc(NS(=O)(=O)c2ccc(CN3C(=O)c4cccnc4C3=O)cc2)cc1	-5.5%	79.4µM*	11.7%	10.8%	-9.8%	35.3%
CCOc1ccc(-n2c(CCc3ccccc3)n[nH]c2=S)cc1	?	-14.8%	?	-14.2%	15.8µM*	4.9%
Cc1nnc(NC(=O)c2ccc3ccccc3c2)o1	0.0%	28.2µM*	6.8%[59 µM]	-11.3%	50.1µM*	30.6%
C=C1c2cccc(OC)c2O[C@H](C(=O)OCC)[C@@H]1CCC(C)C	nt	nt	31.6µM*	-1.0%	nt	nt
Cc1ccc(/C=C(\NC(=O)c2ccccc2)C(=O)NCC2CCCO2)o1 (centres undefined)	8.3%	-12.2%	56.2µM*	14.7%	-7.4%	32.9%
Cc1cnc(C(=O)N2C[C@@H](Oc3cccnc3)C[C@H]2C(=O)NC2CC2)cn1	33.6%	nt	nt	nt	nt	nt
CCOc1cc(C(=O)Nc2c(NC3CCCCC3)c3ccccc3oc2=O)cc(OCC)c1OCC	2.8%	nt	nt	nt	nt	nt
CCN(CC)CCC(c1ccc(N(C)C)cc1)c1c(OC)cc(OC)c2c1OC(=O)CC2c1ccc(OC)cc1 (centres undefined)	nt	nt	nt	-11.9%	15.8µM*	?
Cc1ccc(NC(=O)CNCc2ccc(Cl)cc2Cl)cc1S(=O)(=O)N(C)C	?	25.1µM*	10µM*	79.4µM*	20µM*	35.5µM*
Nc1oc2ccccc2c(=O)c1-c1cccc2ccccc12	7.2%	nt	nt	nt	nt	nt
O=C(/C=C/c1ccco1)N(c1ccccn1)c1ccccn1	34.3%	22.4µM*	12.6µM*	39.8µM*	22.4µM*	31.6µM*
CC(C)(C)n1ncc2c1NC(=O)CC21C(=O)Nc2c(Cl)cccc21 (centres undefined)	1.8%	nt	nt	nt	nt	nt
COCCn1c(N)c(N(Cc2ccccc2)C(=O)CSCC(=O)Nc2ccc(C)cc2)c(=O)[nH]c1=O	-9.2%	-3.6%	31.6µM*	nt	-6.9%	34.5%
SMILES	ALOX12 inh	BAZ2B inh	G9a inh	Sfp PPTase inh	JMJD2A Tudor	HP1b binding inh
COc1ccc(-n2c(CNC(=O)COc3ccccc3)n[nH]c2=S)cc1	-1.5%	-17.9%	?	5.8%	11.2µM*	37.1%
O=C(CCn1c(-c2ccccc2)cc2ccccc21)N1CCN(CCO)CC1	0.9%	nt	nt	nt	nt	nt
CC(=O)NC1(C)CCN(Cc2cccc(-c3ccc4ccccc4c3)c2)C1 (centres undefined)	-19.7%[176 µM]	nt	nt	nt	nt	nt
CCCN(CCC)C(=O)CC(c1ccccc1)c1ccco1 (centres undefined)	-56.8%	-25.6%	nt	44.7µM*	-6.5%	32.9%
O=C(c1cccc(NS(=O)(=O)c2ccc(Br)cc2)c1)N1CCCCC1	?	5.9%	14.1%[0.501 µM]	nt	-4.8%	19.7%
O=C(/C=C\c1ccc(-c2ccccc2)o1)c1ccccc1	?	31.6µM*	10µM*	11.2µM*	-31.5%	?
COc1ccc(-c2ccc(-c3noc(-c4ccco4)n3)c(OC)n2)cc1	1.9%	4.3%	-0.3%[59 µM]	11.5%	3.2%	39.3%
NS(=O)(=O)c1ccc(NC(=O)COC(=O)CSc2n[nH]c(-c3ccccc3)n2)cc1	-14.4%	-8.2%	31.6µM*	8.2%	-6.4%	35.3%
Cc1cccc(OCC(=O)NNC(=O)Cn2c(=O)cnc3ccccc32)c1	22.0%	-4.5%	-7.3%[2.33 µM]	nt	-2.1%	44.5%
C/C(CC(=O)Nc1cccc2c1CCCC2)=N\NC(=O)c1ccccn1	34.8%	nt	nt	nt	nt	nt
Nc1cccc(-n2nncc2-c2ccc(Cl)cc2)c1	nt	nt	?	7.4%	nt	nt
CCC1=NOC(CNC(=O)c2ccc(OC3CCN(C(=O)COC)CC3)cc2)C1 (centres undefined)	152.1%	nt	nt	nt	nt	nt
Cc1cccc(N(C(=O)CS(=O)CC(=O)Nc2ccc3c(c2)OCO3)C(C)C(=O)NC2CCCC2)c1C (centres undefined)	-22.8%	-27.7%	56.2µM*	-14.4%	-4.8%	22.9%
CCC(C)NC(=O)/C(=C/c1ccco1)c1ccccc1 (centres undefined)	-68.5%	-36.9%	-48.8%[12.7 µM]	3.16µM*	-6.0%	28.0%
Cc1c(Cl)cccc1NC(=S)/C(=C(\[O-])c1ccc(Cl)s1)[n+]1ccccc1	?	?	?	-10.6%	44.7µM*	?
O=C(C[C@H]1C[C@H](C(=O)N2CCOCC2)[C@@]2(CCC3CCCC3)c3[nH]c4cc(-c5ccco5)ccc4c3CCN2C1=O)NCc1cccc(C(F)(F)F)c1	-58.0%	nt	nt	nt	?	23.9%
CCC1(CC)Cc2ccccc2C(CC(=O)N2CCOCC2)=N1	?	56.2µM*	39.8µM*	-14.1%	22.4µM*	-23.7%

Compound activity: PubChem BioAssay, National Center for Advancing Translational Sciences (NCATS)
